Results filed as inconclusive are left out. Values without a mark were called inactive. The call rests on the fitted dose curve; in most records, active means well fitted inhibition curve with a large enough effect; inconclusive means small, poorly fitted or top-dose-only effect; inactive means no such curve, though single readings can be large or run the other way.
Assay: Primary qHTS for small molecule stabilizers of the endoplasmic reticulum resident proteome: Secreted ER Calcium Modulated Protein (SERCaMP) assay (AID 1508630)
Settings: SH-SY5Y GLuc-SERCaMP (Gaussia luciferase released on ER calcium loss) secretion, thapsigargin, luminescence; series mostly up to 38.4 µM; activity change, negative = inhibition: at the top concentration
Procedure, shortened: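 The SH-SY5Y reporter protocol was run at 3 concentrations up to 38.3 uM (primary) or 11 concentrations (follow-up): 16 h compound, 100 nM thapsigargin for 4 h, then extracellular luciferase luminescence.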
With `O=C(Nc1ccc(Cl)cc1)Nc1ccc(Cl)c(C(F)(F)F)c1` the “activity change, negative = inhibition” value was 53.2%.
For `NC(=O)NC1N=C([O][Al])NC1=O` (configuration not stated), the “activity change, negative = inhibition” value was -14.8%.
For `COc1ccccc1OCC1CNC(=O)O1` (configuration not stated), the “activity change, negative = inhibition” value was -28.7%.
In the case of `CNC[C@H](O)[C@@H](O)[C@H](O)[C@H](O)CO`, the “activity change, negative = inhibition” value is reported as -2.82%.
For `CC(=O)N(CC(O)CO)c1c(I)c(C(=O)NCCO)c(I)c(C(=O)NCC(O)CO)c1I` (configuration not stated), the “activity change, negative = inhibition” value was -19.6%.
With `NS(=O)(=O)c1cc2c(cc1Cl)CN(C1CCCCC1)C2=O` the “activity change, negative = inhibition” value was -16.1%.
For `CCCC(=O)O[C@]1(C(=O)CCl)[C@@H](C)C[C@H]2[C@@H]3CCC4=CC(=O)C=C[C@]4(C)[C@@]3(F)C(=O)C[C@@]21C`, the “activity change, negative = inhibition” value was -15.1%.
In the case of `c1ccc(C(O[C@H]2CCCN(CCc3ccc4c(c3)OCO4)C2)c2ccccc2)cc1`, the “activity change, negative = inhibition” value is reported as -9.65%.
For `O=C(Nc1ccc(Cl)cc1)Nc1ccc(Cl)c(Cl)c1`, the “activity change, negative = inhibition” value was -15.3%.
In the case of `C[C@H]1NCc2cc(-c3ccc4c(=O)c(C(=O)O)cn(C5CC5)c4c3OC(F)F)ccc21`, the “activity change, negative = inhibition” value is reported as 7.45% [at 21.6 µM].
In the case of `CN=C(N)NC(=O)Nc1c(C)cccc1C`, the “activity change, negative = inhibition” value is reported as 0.509%.
With `CN(C(=O)C(Cl)Cl)c1ccc(OC(=O)c2ccco2)cc1` the “activity change, negative = inhibition” value was -2.19%.
In the case of `CN1CC[C@H](c2c(O)cc(O)c3c(=O)cc(-c4ccccc4Cl)oc23)[C@H](O)C1`, the “activity change, negative = inhibition” value is reported as 108%.
For `Cc1cc(=O)oc2cc(O[C@@H]3SC[C@@H](O)[C@H](O)[C@H]3O)ccc12`, the “activity change, negative = inhibition” value was 17.2%.
In the case of `CCCCCN(CCCOC)C(=O)C(CCC(=O)O)NC(=O)c1ccc(Cl)c(Cl)c1` (configuration not stated), the “activity change, negative = inhibition” value is reported as -19%.
With `COc1ccc(-n2nc(CCC(=O)N(C)O)cc2-c2ccc(Cl)cc2)cc1` the “activity change, negative = inhibition” value was -25.4%.
With `CCCCCCCCCCCC[N+](C)(C)Cc1ccccc1` the “activity change, negative = inhibition” value was 14.9%.

Reference: PubChem BioAssay (NCATS)
On the % scale 0 is the no-effect control and ±100 the full control effect.
